About 13,000 (27%) of roughly 48,000 compounds showed an effect of 50% or more. The list shows a part of the results.

In the assay the test system is Wolbachia pipientis. Briefly: Anti-Wolbachia Cell-Based Screen. The class given is functional. Set-up: scale not given: in the data most compounds retested in dose-response had high values. The note with it: 5 µM.
On to `COc1cccc(S(=O)(=O)Cc2noc(CC(C)C)n2)c1`, for which the “Percent Effect” value is -0.9778%. For `CCc1ccsc1C(=O)N1CCN(CC(N)=O)CC1` the value was 101.9%; for `CCN(C(=O)c1ccc(-c2ccccc2)nc1C)C1CC(=O)NC1=O` (stereo unspecified), 2.82%.

Regarding `Cc1cc(NCC2(O)CCOCC2)c2ccccc2n1`, the “Percent Effect” value is recorded as 18.91%. For `Cc1ccc2c(c1)OCCCC2NCc1nccn1Cc1ccccc1` (stereo unspecified) the value was -22%. For `CCN1CCN(C2CCN(CCOc3ccc(F)cc3)CC2)C1=O`, the “Percent Effect” value turned out to be 105.5%.

Consider `CC(Cc1ccco1)NS(=O)(=O)N1CCCCC1` (stereo unspecified), for which the “Percent Effect” value was -4.951%. With `CCS(=O)(=O)N1CCC2(CC1)CC[C@@]1(C(=O)N(C)C)CN(C(C)=O)C[C@@H]21`, the “Percent Effect” value was -13.65%. Under `O=C(O)C(F)(F)F.O=C([C@H]1CC[C@@H]2[C@@H](CCN2C2CCCC2)O1)N1CCOCC1` stands 125.5%.

As to `O=C(O)C(F)(F)F.O=C([C@H]1CCS(=O)(=O)[C@@H]2CN(CCc3ccccc3)C[C@H]12)N1CCCC1`, the “Percent Effect” value is -9.586%.

Regarding `O=C(c1ccoc1)N1CC[C@H]2C[C@@H](c3nnc(C4CC4)o3)O[C@@H]2C1`, the “Percent Effect” value came out at 103%.

For `COc1cc(N(C)Cc2noc(CC(C)C)n2)ncn1`, the “Percent Effect” value is given as 117.3%. Under `CN(Cc1cccs1)C1CCC[C@@H]2CN(C(=O)c3cccn3C)C[C@H]12` (stereo partly specified) stands 17.98%; under `Cc1ccsc1CCNC(=O)CCC(=O)NC1CCCC1`, -4.731%; under `Nc1cc(CC2COc3ccccc3C2)ccn1` (stereo unspecified), -18.54%.

As to `Cc1ccc(C(=O)O)cc1S(=O)(=O)Nc1nn(-c2ccccc2)cc1C`, the “Percent Effect” value came out at -18.22%.

Turning to `Cc1nccn1CCCC(=O)N1CCCC(c2noc(C(C)C)n2)C1` (stereo unspecified), the “Percent Effect” value was determined as 94.02%. For the molecule `CS(=O)(=O)N1CC2(CCN(Cc3ccccn3)C2)Cc2ccccc21` (stereo unspecified), the “Percent Effect” value is 111%. Turning to `CC(=O)N(Cc1noc(C)n1)C1CCN(Cc2ccccn2)C1` (stereo unspecified), the “Percent Effect” value was determined as 104.4%. Consider `O=S(=O)(C1CC1)N1CC[C@]2(C[C@H](OCC3CCOCC3)CO2)C1`, for which the “Percent Effect” value was 2.042%. For `CCn1c(N)nc2cc(C(=O)N3CCC(N4CCCC4)CC3)cnc21` the value was -1.571%; for `CC(C)(C)CNC(=O)CNC(=O)C1CC1`, -0.05069%. Under `Cc1ccccc1CN1CCN(C(=O)c2ccn(C(C)(C)C)c2)CC1` stands 106.5%; under `CS(=O)(=O)N1Cc2nccn2CC(CNC(=O)c2cccnc2)C1.O=C(O)C(F)(F)F` (stereo unspecified), -1.051%. As for `O=C(O)C(F)(F)F.O=C([C@H]1CC[C@@H]2[C@@H](CCN2C2CCOCC2)O1)N1CCOCC1`, the “Percent Effect” value is 111.7%. In the case of `CC(C)c1nc(-c2cc(C(=O)NCCCO)c3ccccn23)cs1`, the “Percent Effect” value was -2.585%. Under `CCOCC(O)CN1CCN(C(=O)c2ccncc2)CC1` (stereo unspecified) stands 2.226%. For `CC(=O)NCC(=O)N1CCn2cc(CN3CCCCC3)nc2C1.O=C(O)C(F)(F)F` the value was -3.049%; for `CC1(C)[C@H](Cc2cc(CN3CCOCC3)on2)C[C@@H]1NC(=O)C1CCC1`, 3.49%; for `Cc1cnc2c(S(=O)(=O)NCC3CCS(=O)(=O)C3)cccc2c1` (stereo unspecified), -2.686%. For `COC[C@@]12CCC[C@@H]1CN(C(=O)COc1ccccc1OC)C2` the value was 104.3%; for `CNC(=O)[C@@H]1C[C@@H](NC(=O)CSc2ccccc2)CN1C1CCOCC1`, 0.9976%.

In the case of `CN(Cc1csc(-c2cccs2)n1)Cc1cccnc1N`, the “Percent Effect” value is given as 16.69%. As to `O=C(O)C1(Oc2cccc(F)c2)CCN(c2ccncc2)CC1`, the “Percent Effect” value amounted to -29.88%. Under `Cc1nnc(NC(=O)CN2CCc3nn(C(C)C)c(=O)cc3C2)s1` stands 104%.

In the case of `O=C(c1ccccn1)N1C[C@@H]2CC[C@H](C1)N(C(=O)Cc1cccs1)C2`, the “Percent Effect” value worked out at -18.37%. In the case of `COCCCC1(CO)CCCN(CCOC)C1` (stereo unspecified), the “Percent Effect” value is reported as 5.578%.

For the molecule `c1ccc(-c2nc(CCNCc3cccnc3)co2)cc1`, the “Percent Effect” value was determined as 108.2%. For `Cc1ccc(=O)n(CC2(O)CCN(Cc3cnn(C)c3)CC2)n1` the value was 99.25%; for `CCC(C)n1cnc(S(=O)(=O)N(C)C)c1` (stereo unspecified), -2.659%; for `CCc1ncc(CN2CCc3nc4sc(C)cc4c(=O)n3CC2)cn1`, 98.79%.

`Cn1c(CN2CCOCC2)nnc1C1CCN(C(=O)C2CCCC2)CC1`: the “Percent Effect” value came to -7.454%. Under `CN(C)S(=O)(=O)NCc1nc(-c2cccc(F)c2)c(-c2ccccn2)[nH]1` stands -1.399%; under `C[C@H](NC(=O)c1cccc(CCC(C)(C)O)c1)C(N)=O`, -11.41%.

Take `CCN1CC2(CC1=O)CN(C(C)=O)CCN(C(=O)NC(C)C)C2` (stereo unspecified): the “Percent Effect” value is given as 101.7%.

For `Cc1ncc(CN2CCCC(c3cc(C(N)=O)[nH]n3)C2)s1` (stereo unspecified), the “Percent Effect” value is listed as 121.8%.

As for `CCc1cc2cc(OC)c(OC)cc2nc1SCCN1CCCCC1.Cl`, the “Percent Effect” value stood at 130.7%. For `CCN1CCO[C@]2(CCC[C@H]2COCc2csc(C)n2)C1.O=C(O)C(F)(F)F.O=C(O)C(F)(F)F` the value was -10.73%. Under `c1cnn(Cc2ccc(CN3CCC4(CCCNC4)C3)cc2)c1` (stereo unspecified) stands 7.706%; under `CNc1nc(C(=O)NCc2cccnc2N(C)C)cs1`, -18.64%. For `Cc1c(NC(=O)N(C)CCCc2cnn(C)c2)cnn1C` the value was -9.365%; for `CCC(C)N(Cc1c[nH]c(C)n1)Cc1ccccc1Cl` (stereo unspecified), 9.271%.

`CSc1ncc(C(=O)N2C[C@H]3CC[C@@H]2CN(S(=O)(=O)N(C)C)C3)cn1`: the “Percent Effect” value was determined as -20.31%. As for `CN(C)C(=O)c1cc2ncc(C(=O)NC3CCCC3)cc2n1C`, the “Percent Effect” value was determined as 130.7%. As for `CC(C)[C@@H]1CN(S(=O)(=O)c2cccc(C(=O)O)c2)C[C@H]1N(C)C`, the “Percent Effect” value amounted to 0.7097%. Take `CCS(=O)(=O)NCC1Cn2nnc(-c3ccccc3)c2CO1` (stereo unspecified): the “Percent Effect” value is recorded as 4.629%. Under `Cc1ccc(S(=O)(=O)N2CCN(Cc3ccncc3)CC2)c(Cl)c1` stands 109.7%. For `O=C(c1cncc(N2CCC3(CCNCC3)CC2)n1)N1CCCC1` the value was 1.429%; for `Cc1cc(C(F)(F)F)nc(CCNC(C)Cn2ccnc2)n1` (stereo unspecified), 111.3%. With `CCCn1ncc(CN(Cc2ccsc2)Cc2ccco2)c1C`, the “Percent Effect” value was -9.54%. As for `O=C(CCc1nc(Cl)n[nH]1)N[C@H]1CC[C@H]1NC1Cc2ccccc2C1`, the “Percent Effect” value is -20.04%. For `Cc1cc(C(=O)N(C)Cc2ccoc2)c(NC(=O)C(C)(C)C)s1` the value was -2.438%; for `COC(=O)c1cccc(-c2nc(CC3CCN(C)CC3)no2)c1`, -1.18%. Under `Cc1c(Cl)cccc1OCC(=O)NC1(C#N)CCSC1` (stereo unspecified) stands -5.269%; under `CCOCC(O)CN1CCN(C(=O)c2cnc3n[nH]c(C)c3c2)CC1` (stereo unspecified), -0.1708%. For `Cc1cc(C)nc(Nc2cccc(C3CCCN(CCO)C3)n2)n1` (stereo unspecified) the value was 75.7%; for `O=C(O)C(F)(F)F.O=C(c1cnccn1)N1CCc2ncnc(-c3cccnc3)c2CC1`, -7.804%.

As for `CCCc1n[nH]c(C2CN(C(=O)c3cc(F)ccc3OC)CCO2)n1` (stereo unspecified), the “Percent Effect” value is -4.099%. For `COCCN1C[C@@H]2CN(Cc3cccc(F)c3)CCC[C@]2(C(=O)O)C1.O=C(O)C(F)(F)F.O=C(O)C(F)(F)F` the value was 4.566%. As to `CO[C@H]1CC[C@H]2[C@H]1OCCN2C(=O)c1ccc(C)nc1`, the “Percent Effect” value is listed as 6.779%. For `CCCS(=O)(=O)N1CCO[C@H]2[C@H](OCc3ccccn3)CC[C@@H]21.O=C(O)C(F)(F)F` the value was -14.38%. Under `CC(c1ccon1)N(C)C(=O)C1CCN(C2CCCCC2)CC1` (stereo unspecified) stands -1.584%; under `CCCn1ccnc1-c1nccn1CCC(N)=O`, -22.61%. In the case of `CCCc1cc(CNc2cc(CCC)nc3ccnn23)on1`, the “Percent Effect” value is reported as -13.04%. For `CCCSc1ncc(CN2CCN(C)C(=O)C2C)cn1` (stereo unspecified) the value was 3.746%. In the case of `CSCc1cccc(S(=O)(=O)NCCCN2CCOCC2)c1`, the “Percent Effect” value is -6.624%. As for `O=C(NCc1cccnc1)c1nc2c(s1)CCCN2C(=O)C1CC1.O=C(O)C(F)(F)F`, the “Percent Effect” value is on record as 105.9%. Under `CC(C)(C)n1nnnc1CN(Cc1ccccc1)Cc1ccc(Cl)cc1` stands 282.7%.

With `Cc1cc(C)c2nc(CNC3CCNC3=O)cc(O)c2c1` (stereo unspecified), the “Percent Effect” value was -8.98%. In the case of `CN(C)C(=O)N[C@@H]1CN(C2CCOCC2)[C@@H]2CCCO[C@@H]21.O=C(O)C(F)(F)F`, the “Percent Effect” value was -11.3%. `O=S(=O)(N1CCN(CC2CC2)CC1)N1CCCC1c1ccco1` (stereo unspecified): the “Percent Effect” value was 8.161%.

For the molecule `CCN(C)CC(C)Cn1cnc(-c2ccccc2)c1-c1cncn1CC` (stereo unspecified), the “Percent Effect” value was 1.36%. Regarding `O=C(NCC1CC1)C1=NOC2(CCN(Cc3ccc4c(c3)OCO4)C2)C1` (stereo unspecified), the “Percent Effect” value was determined as -22.77%. Regarding `Cc1nc(C)c(S(=O)(=O)NC(=O)c2sccc2C)s1`, the “Percent Effect” value turned out to be 101.5%. Regarding `Cc1ccc(CN2C[C@@H]3C[C@H](C(=O)NCC4CC4)N(C)[C@@H]3C2)o1.O=C(O)C(F)(F)F.O=C(O)C(F)(F)F`, the “Percent Effect” value is 102.8%. Under `Cc1cccc(CO[C@H]2CO[C@@]3(CCN(S(=O)(=O)N(C)C)C3)C2)n1` stands -27.75%; under `CC(C)c1cc(C(=O)N(C)Cc2cccc3ncccc23)n(C)n1`, -7.2%.

On to `CCC(C)(C)NC(=O)C1CC(=O)N(CC2CC2)C1` (stereo unspecified), for which the “Percent Effect” value is recorded as 3.552%. For `Cn1cccc(NC(=O)N2CCC(CSc3ccccc3)C2)c1=O` (stereo unspecified) the value was -5.186%; for `CC(=O)NCc1noc2c1CN(CCN1CCCC1)CC2.O=C(O)C(F)(F)F.O=C(O)C(F)(F)F`, -16.49%. For `CC[C@@H](CO)NC(=O)c1coc(COc2ccc3sc(C)nc3c2)n1` the value was -14.59%.
